Laboratory results as given in PubChem BioAssay (NCATS).
Records with an inconclusive call do not appear. Unmarked numbers belong to inactive results. Calls follow the shape of the dose curve; as a rule, active = well fitted cell-killing curve with a large enough effect; inconclusive = small, poorly fitted or top-dose-only effect, or effect the other way; inactive = flat fitted curve, though single readings scatter.

system: HeLa; experiment: Primary qHTS to identify gynecologic anti-cancer compounds using libraries of approved drugs and bioactive compounds (AID 1345084); details: Gynecologic cancer cell panel viability, ATPlite luminescence, 48 h; series mostly up to 57.5 µM; activity change, negative = cytotoxicity: at the top concentration; also: nearly all actives have a fitted effect of over 55% in size
In short: (§1)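 Cell viability after 48 h drug treatment, ATPlite luminescence readout; five doses.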
% is scaled to controls: 0 for no effect and ±100 for the full control effect.

Compound | activity change, negative = cytotoxicity
CC1CCC2C(C(=O)O)=CC3C(O)C(C)(C)CC123 (centres undefined) | -1.05%
CC(C)(O)/C=C1/C(=O)C(C)(C)C(=O)C(C)(C)C1(O)O[C@@H]1O[C@H](COC(=O)c2cc(O)c(O)c(O)c2)[C@@H](O)[C@H](O)[C@H]1O (some centres undefined) | 18.3% [at 25.3 µM]
Cc1cc(O)c(C(C)C)cc1O[C@@H]1O[C@H](CO)[C@@H](O)[C@H](O)[C@H]1O | 9.43% [at 38.5 µM]
O=C1CC(c2ccc([N+](=O)[O-])cc2)=NN1c1ccccc1 | 2.7%
C=C1[C@H]2[C@H](O[C@@H]3O[C@H](COC(=O)/C=C/c4cc(OC)c(O)c(OC)c4)[C@@H](O)[C@H](O)[C@H]3O)OC=C(C(=O)O)[C@H]2C[C@@H]1O | 2.79% [at 25.3 µM]
C/C=C(\C)C(=O)OC[C@H]1O[C@H](O[C@H]2O[C@H](CO)[C@@H](OC(=O)/C(C)=C/C)[C@H](O)[C@H]2O[C@@H]2O[C@H](CO)[C@@H](O)[C@H](O)[C@H]2O)[C@H](O[C@@H]2O[C@H](CO)[C@@H](O)[C@H](O)[C@H]2O)[C@@H](O)[C@@H]1O | 13.4% [at 11.6 µM]
CN1CC[C@@H](NC(=O)Nc2ccc(C#N)cc2)C[C@@H]1c1nc2ccccc2[nH]1 | 17.3%
O=C(O)c1cc(O[C@@H]2O[C@H](CO[C@@H]3OC[C@@H](O)[C@H](O)[C@H]3O)[C@@H](O)[C@H](O)[C@H]2O)c2ccccc2c1O | -8.77% [at 25.3 µM]
O=c1ccn(C2OC(CO)C(O)C2O)c(=O)[nH]1 (centres undefined) | -0.183%
Clc1ccc(CN[C@H]2CCN(c3ncc(Br)cn3)C2)c(Cl)c1 | 7%
C=C1C(=O)OC2/C=C(\C)CC/C=C(\C(=O)O)CC/C=C(\C)CCC12 (centres undefined) | 1.55% [at 38.5 µM]
C=CC1(C)C=C2C(=O)CC3C(C)(C)CCCC3(C(=O)O)C2(O)CC1 (centres undefined) | 0.413% [at 38.5 µM]
COc1c(C)c2c(c(O)c1C/C=C(\C)CC/C=C(\C)CCC(=O)O)C(=O)OC2 | 9.74% [at 38.5 µM]
CNC(=O)COC(=O)NCCC1CCN(c2cccc(C)n2)CC1 | -1.33%
Cc1nn(C)c(COc2ccc(N3CCN(S(=O)(=O)N(C)C)CC3)cc2)c1-c1cccc2c(CCCOc3cccc4ccccc34)c(C(=O)O)n(CCN3CCOCC3)c12 | 19%
CCCCS(=O)(=O)Nc1ncnc(OCCOc2ncc(Br)cn2)c1-c1ccc(Br)cc1 | 2.37%
C[C@H]1C[C@H]2[C@@H]3CCC4=CC(=O)C=C[C@]4(C)[C@@]3(F)[C@@H](O)C[C@]2(C)[C@@]1(O)C(=O)COP(=O)(O)O | 6.15%
CC(C)(O)c1ccc2c(c1)C(O)CC1C(C)(C(=O)O)CCCC21C (centres undefined) | -5.74% [at 38.5 µM]
COc1cc(CCc2ccccc2)c(C(=O)O)c2c1CC(C(C)(C)O)O2 (centres undefined) | 4.29% [at 38.5 µM]
CCCCCCc1cccc(NC(=O)[C@H](N)CCP(=O)(O)O)c1 | 2.94% [at 11.6 µM]
CC(C)CC(=O)n1cc(C(N)=O)c(=O)cc1C(O)c1ccccc1 (centres undefined) | 2.01% [at 38.5 µM]
CC(C)C(C#N)O[C@@H]1O[C@H](CO[C@@H]2OC[C@](O)(CO)[C@H]2O)[C@@H](O)[C@H](O)[C@H]1O (some centres undefined) | -12.2% [at 38.5 µM]
COc1ccc(/C=C/C(=O)O[C@H]2[C@@H]3C=CO[C@@H](O[C@@H]4O[C@H](CO)[C@@H](O)[C@H](O)[C@H]4O)[C@@H]3[C@@]3(CO)O[C@@H]23)cc1O | -3.66% [at 25.3 µM]
C=C1CC23CC1(O)CCC2C1=CC2OC(=O)C(C)(C2O)C1C3C(=O)O (centres undefined) | -4.35% [at 38.5 µM]
COc1cc(/C=C/C(=O)OC[C@H]2O[C@H](O[C@]3(CO)O[C@H](CO)[C@@H](O)[C@@H]3O)[C@H](O)[C@@H](O)[C@@H]2O)cc(OC)c1O | 2.75% [at 25.3 µM]
C(#Cc1cccc(CN2CCOCC2)c1)CCN1CCCCC1 | 9.63%
COc1cc(C)c(C(=O)O[C@H]2[C@@H](O)[C@H](n3ccc(=O)[nH]c3=O)O[C@@H]2CO)c(OC)c1 | -7.17% [at 25.3 µM]
C[C@@]12C[C@]3(O)O[C@H](O1)[C@]1(COC(=O)c4ccccc4)[C@H]3C[C@@]12O[C@@H]1O[C@H](COC(=O)c2ccccc2)[C@@H](O)[C@H](O)[C@H]1O | 1.03% [at 25.3 µM]
C[C@@H]1O[C@@H](O[C@H]2[C@H](O)[C@@H](C(=O)O)O[C@@H](O[C@H]3CC[C@@]4(C)C(CC[C@]5(C)C4CC=C4C6CC(C)(C)CC[C@]6(C(=O)O)CC[C@]45C)C3(C)C)[C@@H]2O[C@@H]2O[C@H](CO)[C@@H](O)[C@H](O)[C@H]2O)[C@H](O)[C@H](O)[C@H]1O (some centres undefined) | 6.77% [at 11.6 µM]
CC(=O)N1CCN(NC(=O)c2ccc(F)cc2)CC1 | 15.8%

system: Hek293T; experiment: as above; details: Gynecologic cancer cell panel viability, ATPlite luminescence, 48 h, control line for the selectivity index; series mostly up to 57.5 µM; activity change, negative = cytotoxicity: at the top concentration
In short: as §1

Compound | activity change, negative = cytotoxicity
C[C@]12CCC[C@](C)(C(=O)O)C1CCC13C=C(CO)C(CCC12)C3 (some centres undefined) | 7.72% [at 38.5 µM]
O=C(c1ccc(C#Cc2cccc(F)c2)cn1)N1CC2CC2C1 (centres undefined) | 3.66%
C[C@H]1[C@H](C)CC[C@]2(C(=O)O)CC[C@]3(C)C(=CC[C@@H]4[C@@]5(C)C[C@@H](O)[C@H](O)[C@@](C)(CO)[C@@H]5CC[C@]43C)[C@H]12 | 8.44%
C/C=C/C=C/C(CC(=O)O)Nc1ccc(C=O)cc1 (centres undefined) | 6.49%
C[C@@H]1O[C@@H](O[C@H]2[C@H](OC(=O)[C@]34CCC(C)(C)C[C@H]3C3=CCC5[C@@]6(C)C[C@H](O)[C@H](O[C@@H]7O[C@H](CO)[C@@H](O[C@@H]8O[C@H](CO)[C@@H](O)[C@H](O)[C@H]8O)[C@H](O)[C@H]7O)[C@@](C)(CO)C6[C@H](O)C[C@@]5(C)[C@]3(C)C[C@H]4O)OC[C@H](O)[C@@H]2O)[C@H](O)[C@H](O)[C@H]1O[C@@H]1OC[C@@H](O)[C@H](O[C@@H]2OC[C@](O)(CO)[C@H]2O)[C@H]1O (some centres undefined) | 1.73% [at 6.55 µM]
CC(C)(O)c1ccc2c(c1)C(=O)CC1[C@](C)(CO)CCC[C@]21C (some centres undefined) | -9.97% [at 38.5 µM]
CC(=O)C1CCC2(C)C3=C(CCC12C)C1(C)CCC(=O)C(C)(C)C1CC3 (centres undefined) | 3.99% [at 38.5 µM]
C[C@@H]1C/C=C/C=C\C=C\C=C\[C@H](O[C@@H]2O[C@H](C)[C@@H](O)[C@H](N)[C@@H]2O)C[C@@H]2O[C@](O)(C[C@@H](O)C[C@H]3O[C@@H]3/C=C/C(=O)O1)C[C@H](O)[C@H]2C(=O)O | -0.505% [at 25.3 µM]
COC(=O)C[C@@H]1C(C(=O)O)=CO[C@@H](O[C@@H]2O[C@H](CO)[C@@H](O)[C@H](O)[C@H]2O)/C1=C\COC(=O)/C=C\c1ccccc1 | -14.6% [at 25.3 µM]
CC1CCC2C(C(=O)O)=CC3C(O)C(C)(C)CC123 (centres undefined) | -2.71%
CC(C)(O)/C=C1/C(=O)C(C)(C)C(=O)C(C)(C)C1(O)O[C@@H]1O[C@H](COC(=O)c2cc(O)c(O)c(O)c2)[C@@H](O)[C@H](O)[C@H]1O (some centres undefined) | -0.111% [at 25.3 µM]
Cc1cc(O)c(C(C)C)cc1O[C@@H]1O[C@H](CO)[C@@H](O)[C@H](O)[C@H]1O | 21.1% [at 38.5 µM]
O=C1CC(c2ccc([N+](=O)[O-])cc2)=NN1c1ccccc1 | 2.21%
C=C1[C@H]2[C@H](O[C@@H]3O[C@H](COC(=O)/C=C/c4cc(OC)c(O)c(OC)c4)[C@@H](O)[C@H](O)[C@H]3O)OC=C(C(=O)O)[C@H]2C[C@@H]1O | 4.63% [at 25.3 µM]
C/C=C(\C)C(=O)OC[C@H]1O[C@H](O[C@H]2O[C@H](CO)[C@@H](OC(=O)/C(C)=C/C)[C@H](O)[C@H]2O[C@@H]2O[C@H](CO)[C@@H](O)[C@H](O)[C@H]2O)[C@H](O[C@@H]2O[C@H](CO)[C@@H](O)[C@H](O)[C@H]2O)[C@@H](O)[C@@H]1O | 8.94% [at 11.6 µM]
CN1CC[C@@H](NC(=O)Nc2ccc(C#N)cc2)C[C@@H]1c1nc2ccccc2[nH]1 | 8.66%
O=C(O)c1cc(O[C@@H]2O[C@H](CO[C@@H]3OC[C@@H](O)[C@H](O)[C@H]3O)[C@@H](O)[C@H](O)[C@H]2O)c2ccccc2c1O | -1.78% [at 25.3 µM]

Compound | activity change, negative = cytotoxicity
O=c1ccn(C2OC(CO)C(O)C2O)c(=O)[nH]1 (centres undefined) | 6.91%
Clc1ccc(CN[C@H]2CCN(c3ncc(Br)cn3)C2)c(Cl)c1 | -0.967%
C=C1C(=O)OC2/C=C(\C)CC/C=C(\C(=O)O)CC/C=C(\C)CCC12 (centres undefined) | 3.09% [at 38.5 µM]
C=CC1(C)C=C2C(=O)CC3C(C)(C)CCCC3(C(=O)O)C2(O)CC1 (centres undefined) | -0.589% [at 38.5 µM]
COc1c(C)c2c(c(O)c1C/C=C(\C)CC/C=C(\C)CCC(=O)O)C(=O)OC2 | 14.4% [at 38.5 µM]
CNC(=O)COC(=O)NCCC1CCN(c2cccc(C)n2)CC1 | 1.44%
Cc1nn(C)c(COc2ccc(N3CCN(S(=O)(=O)N(C)C)CC3)cc2)c1-c1cccc2c(CCCOc3cccc4ccccc34)c(C(=O)O)n(CCN3CCOCC3)c12 | 11.4%
CCCCS(=O)(=O)Nc1ncnc(OCCOc2ncc(Br)cn2)c1-c1ccc(Br)cc1 | 9.6%
C[C@H]1C[C@H]2[C@@H]3CCC4=CC(=O)C=C[C@]4(C)[C@@]3(F)[C@@H](O)C[C@]2(C)[C@@]1(O)C(=O)COP(=O)(O)O | 2.11%
CC(C)(O)c1ccc2c(c1)C(O)CC1C(C)(C(=O)O)CCCC21C (centres undefined) | 3.55% [at 38.5 µM]
COc1cc(CCc2ccccc2)c(C(=O)O)c2c1CC(C(C)(C)O)O2 (centres undefined) | -0.325% [at 38.5 µM]
CCCCCCc1cccc(NC(=O)[C@H](N)CCP(=O)(O)O)c1 | -0.817% [at 11.6 µM]
CC(C)CC(=O)n1cc(C(N)=O)c(=O)cc1C(O)c1ccccc1 (centres undefined) | 0.53% [at 38.5 µM]
CC(C)C(C#N)O[C@@H]1O[C@H](CO[C@@H]2OC[C@](O)(CO)[C@H]2O)[C@@H](O)[C@H](O)[C@H]1O (some centres undefined) | 1.85% [at 38.5 µM]
COc1ccc(/C=C/C(=O)O[C@H]2[C@@H]3C=CO[C@@H](O[C@@H]4O[C@H](CO)[C@@H](O)[C@H](O)[C@H]4O)[C@@H]3[C@@]3(CO)O[C@@H]23)cc1O | -1.15% [at 25.3 µM]
C=C1CC23CC1(O)CCC2C1=CC2OC(=O)C(C)(C2O)C1C3C(=O)O (centres undefined) | 0.817% [at 38.5 µM]
COc1cc(/C=C/C(=O)OC[C@H]2O[C@H](O[C@]3(CO)O[C@H](CO)[C@@H](O)[C@@H]3O)[C@H](O)[C@@H](O)[C@@H]2O)cc(OC)c1O | 12.6% [at 25.3 µM]
